Experimental data: PubChem BioAssay (NCI)
About 83,000 compounds went through this panel and 20% of them were active in at least one assay; those are over-represented in the sample as a whole.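 Growth was measured after 48 h exposure to one concentration of compound in 96-well plates. Values under 10 count as active.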 Values without a mark were called inactive. Active and inactive are the calls of the source.

Columns and labels:
Assay in all cases: NCI-60 one-dose screen, 48 h (100 = growth as untreated, 0 = no growth, -100 = all killed)
DU-145 prostate = details: 10 µM unless noted
K-562 leukemia = details: 10 µM unless noted
MALME-3M melanoma = details: 10 µM unless noted
MDA-MB-231 breast = details: 10 µM unless noted
RXF 393 renal = details: 10 µM unless noted
SF-268 CNS = details: 10 µM unless noted
SF-295 CNS = details: 10 µM unless noted
SF-539 CNS = details: 10 µM unless noted
UACC-257 melanoma = details: 10 µM
M14 melanoma = details: 10 µM unless noted
HCT-15 colon = details: 10 µM unless noted
HT29 colon = details: 10 µM unless noted
SNB-75 CNS = details: 10 µM unless noted
SNB-19 CNS = details: 10 µM unless noted
U251 CNS = details: 10 µM unless noted
PC-3 prostate = details: 10 µM unless noted
SK-MEL-5 melanoma = details: 10 µM unless noted
UACC-62 melanoma = details: 10 µM unless noted
LOX IMVI melanoma = details: 10 µM unless noted
SK-MEL-28 melanoma = details: 10 µM unless noted

Compound | growth (DU-145 prostate) | growth (K-562 leukemia) | growth (MALME-3M melanoma) | growth (MDA-MB-231 breast) | growth (RXF 393 renal) | growth (SF-268 CNS) | growth (SF-295 CNS) | growth (SF-539 CNS) | growth (UACC-257 melanoma) | growth (M14 melanoma) | growth (HCT-15 colon) | growth (HT29 colon) | growth (SNB-75 CNS) | growth (SNB-19 CNS) | growth (U251 CNS) | growth (PC-3 prostate) | growth (SK-MEL-5 melanoma) | growth (UACC-62 melanoma) | growth (LOX IMVI melanoma) | growth (SK-MEL-28 melanoma)
O=C1[C@@H]2Cc3c([nH]c4ccccc34)[C@H](c3c(Cl)cccc3Cl)N2C(=O)CN1C1CCN(Cc2ccccc2)CC1 | 31.6% | -8.4% (active) | 44.9% | 55.4% | 55.9% | 52.5% | -79.4% (active) | 70.3% | 46.4% | 23.3% | -25.7% (active) | 2.12% (active) | 62% | 61.8% | 38.9% | 41.8% | 45.2% | 90.2% | -80% (active) | 14.6%
CCOC(=O)C1=C(C)Nc2nc3ccccc3n2C1c1ccccc1 (stereo not given) | 105% | 76.1% | 94.3% | 95.8% | 107% | 102% | 102% | 96.9% | 97.4% | 102% | 90.8% | 97.9% | 99.1% | 97.8% | 101% | 97.7% | 99.3% | 85.7% | 90.4% | 109%
c1ccc(-c2c(-c3ccccc3)[n+](Cc3ccc4ccccc4c3)c(-c3ccccc3)n2Cc2ccc3ccccc3c2)cc1 | -92.6% (active) | -30.9% (active) | -82.5% (active) | -85.6% (active) | -91.9% (active) | -73.5% (active) | -91.3% (active) | -90% (active) | -56.6% (active) | -72% (active) | -81.7% (active) | -70.1% (active) | -78.4% (active) | -94.9% (active) | -78.8% (active) | -87.3% (active) | -99.1% (active) | -88.6% (active) | -89.8% (active) | -93.3% (active)
CCOC(=O)c1c(NC(=O)c2ccc(C(C)(C)C)cc2)sc2cc(OCCN3CCCCC3)ccc12 | 71.5% | 16% | 97% | 70.1% | 68.1% | 90.6% | 99.7% | 82.1% | 100% | 89.3% | 22.3% | 24.3% | 94.7% | 55.6% | 45.3% | 76.2% | 96.9% | 102% | -74.4% (active) | 104%
CN(C)C(=O)C1=NC(CO)C(=O)N(c2ccc(Cl)cc2)N1 (stereo not given) | 107% | 109% | 101% | 97.9% | 120% | 97.8% | 103% | 95.8% | 107% | 92.8% | 102% | 102% | 105% | 102% | 101% | 90.8% | 102% | 96.6% | 95.3% | 107%
COC[C@]12CC[C@@H](C)[C@H](C)[C@H]1C1=CC[C@@H]3[C@@]4(C)CCCNC(C)(C)[C@@H]4CC[C@@]3(C)[C@]1(C)CC2 | 12.8% | 0.992% (active) | -36.7% (active) | 51.2% | 56.2% | 70.2% | -74.2% (active) | 26.3% | 20.3% | -48.3% (active) | 8.12% (active) | 0.874% (active) | 105% | 47.8% | -34.8% (active) | 18.4% | 35.6% | 17.2% | -87.8% (active) | -59.6% (active)
C#C[C@]1(O)CC[C@H]2[C@@H]3CC=C4c5sc(Nc6cc(OC)ccc6OC)nc5CC[C@]4(C)[C@H]3CC[C@@]21C | 43.8% | 6.54% (active) | 14.4% | 35.9% | -57.4% (active) | 30.8% | -67% (active) | -19.4% (active) | 0.933% (active) | -1.11% (active) | 10.3% | 21.1% | 2.31% (active) | 38.3% | 26.1% | 18.9% | 6.5% (active) | -14% (active) | 5.19% (active) | -46.6% (active)
CC(C)(C)n1nnnc1C(Nc1nccs1)c1cc2cccc3ccc4cccc1c4c32 (stereo not given) | 107% | 102% | 97% | 99.3% | 92.1% | 100% | 93.1% | 92.9% | 100% | 106% | 93.2% | 104% | 95.7% | 88.8% | 89.3% | 90.1% | 94% | 48.8% | 96.3% | 101%
CC(=O)C1=NN(c2ccc(Cl)cc2)C(=O)CN1C | 107% | 114% | 107% | 105% | 121% | 108% | 95.5% | 97.8% | 101% | 101% | 100% | 102% | 106% | 103% | 97.6% | 98.1% | 102% | 97.7% | 98.3% | 102%
O=C(/C=C/Nc1ccc(S(=O)(=O)O)cc1)c1ccc(F)cc1 | 103% | 106% | 105% | 106% | 99.9% | 102% | 98.7% | 94% | 101% | 96% | 96.4% | 103% | 92.4% | 93.4% | 98% | 96.1% | 99.2% | 93.5% | 95.9% | 101%
CCC(CC)n1c(=O)c(SC2=NC3C(NN2)N(CC)C(=O)N3CC)c(C(=O)O)c2ccccc21 (stereo not given) | 16.2% | 11.1% | 68.1% | 19.1% | 13.4% | 52.4% | 22.3% | 3.93% (active) | 59.9% | 16% | 14.2% | 2.44% (active) | 39.6% | 35.2% | 14.8% | 23.9% | 6.37% (active) | 22.5% | 23% | 65.4%
CCN1C/C(=N\S(=O)(=O)c2ccccc2)N(CC)C1=S | 117% | 98.8% | 100% | 104% | 117% | 104% | 103% | 102% | 97.6% | 99% | 101% | 108% | 91.3% | 98.2% | 97.4% | 110% | 102% | 95.2% | 99.3% | 104%
IP(CCCCCCCCCCSc1n(Cc2ccc3ccccc3c2)c(-c2ccccc2)c(-c2ccccc2)[n+]1Cc1ccc2ccccc2c1)(c1ccccc1)(c1ccccc1)c1ccccc1 | -69.6% (active) | -46.4% (active) | -70.5% (active) | -63.7% (active) | -35.6% (active) | -54.6% (active) | -77.6% (active) | -66.7% (active) | -55.8% (active) | -61.2% (active) | -68.3% (active) | -59.4% (active) | -52.6% (active) | -84.8% (active) | -68.5% (active) | -80.4% (active) | -98.3% (active) | -73.6% (active) | -78.1% (active) | -83.7% (active)
Brc1cccc(/C=N/Nc2nc(N/N=C/c3cccc(Br)c3)nc(N3CCOCC3)n2)c1 | 27.3% | 14.5% | -54% (active) | 66.1% | -68% (active) | 68.4% | 29.1% | 56.4% | 35.9% | 31.7% | -8.94% (active) | 6.61% (active) | 107% | 77.9% | 42.7% | 36.5% | 20.7% | 56% | 5.23% (active) | 17.1%
CC(=O)c1sc(Nc2cccc(Nc3nc(C)c(C)s3)c2)nc1C | 45.4% | 40.9% | 69.8% | 80.7% | 47% | 71.1% | 86.5% | 72.2% | 88.7% | 51.3% | 44.9% | 70% | 62.9% | 90.9% | 65.7% | 51.3% | 55.8% | 48.8% | 48.1% | 71.5%
